# Source: PubChem BioAssay (Tox21)
# Results filed as inconclusive are left out. Where a call stands in place of a potency, no number is given. Activity calls are given as the source filed them. Unless noted, the call rests on the fitted dose curve; in most records, active means well fitted curve in the direction sought with a large enough effect in the repeat runs; inconclusive means weak or mixed curves; inactive means no such curve, though single readings can be large; an effect the other way counts as inactive or inconclusive.
# How the values were obtained:
# [1] = qHTS assay to identify small molecule antagonists of the glucocorticoid receptor (GR) signaling pathway - cell viability counter screen (AID 720693); further: nearly all actives have a fitted effect of over 55% in size
# [2] = qHTS assay for identifying genotoxic compounds that show differential cytotoxicity against isogenic chicken DT40 cell lines with known DNA damage response pathways - wild type cell line (AID 743012); further: nearly all actives have a fitted effect of over 60% in size; further: potency means the concentration at half of the fitted maximal effect
# How it was run: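 Using parental DT40 (300 cells/well), compounds delivered in DMSO incubate 40 h at 37 C/5% CO2. CellTiter-Glo reagent then stands 30 min at room temperature, and luminescence gives cell viability.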
# [3] = qHTS assay for identifying genotoxic compounds that show differential cytotoxicity against isogenic chicken DT40 cell lines with known DNA damage response pathways - Rev3 mutant cell line (AID 743014); further: nearly all actives have a fitted effect of over 55% in size; further: potency means the concentration at half of the fitted maximal effect
# [4] = qHTS assay for identifying genotoxic compounds that show differential cytotoxicity against isogenic chicken DT40 cell lines with known DNA damage response pathways - Rad54/Ku70 mutant cell line (AID 743015); further: nearly all actives have a fitted effect of over 60% in size; further: potency means the concentration at half of the fitted maximal effect
# [5] = qHTS assay to identify small molecule antagonists of the androgen receptor (AR) signaling pathway - cell viability counter screen (AID 743033; further: nearly all actives have a fitted effect of over 45% in size)
# [6] = qHTS assay to identify small molecule antagonists of the androgen receptor (AR) signaling pathway using the MDA cell line - cell viability counter screen (AID 743041; further: nearly all actives have a fitted effect of over 45% in size; further: potency means the concentration at half of the fitted maximal effect)
# How it was run: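 R1881-driven MDA-kb2 AR-luc cells, 3,000/well, were dosed with library compounds for 16 h; cell health came from CellTiter-Fluor fluorescence in the reporter wells.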
# [7] = qHTS assay to identify small molecule antagonists of the thyroid receptor (TR) signaling pathway - cell viability counter screen (AID 743064); further: nearly all actives have a fitted effect of over 50% in size; further: potency means the concentration at half of the fitted maximal effect
# How it was run: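 In rat pituitary GH3.TRE-Luc reporter cells co-exposed to compound and 1 nM T3 for 23.5 h, cytotoxicity was assessed with CellTiter-Fluor in the same wells, read by fluorescence.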
# [8] = qHTS assay to identify small molecule antagonists of the thyroid receptor (TR) signaling pathway (AID 743065); further: nearly all actives have a fitted effect of over 55% in size; further: potency means the concentration at half of the fitted maximal effect
# How it was run: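 Antagonism measured as loss of luciferase signal in GH3 cells stably carrying a TRE-luciferase reporter, co-treated with compound and T3 (1 nM final) for 23.5 h at 37 C. Viability was read in the same well by CellTiter-Fluor.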
# [9] = system: thyroid hormone receptor (rat, GH3 cells); test: qHTS assay to identify small molecule agonists of the thyroid receptor (TR) signaling pathway (AID 743066; calls by dose curve)
# [10] = biological target: Estrogen receptor (Homo sapiens) (UniProt P03372); test: qHTS assay to identify small molecule antagonists of the estrogen receptor alpha (ER-alpha) signaling pathway (AID 743069; active means well fitted curve in the direction sought with a large enough effect in the signal ratio in the repeat runs, not every such curve was filed as active; the % refers to the signal ratio; further: potency means the concentration at half of the fitted maximal effect)
# Estrogen receptor (Homo sapiens), sequence (P03372 whole entry, looked up): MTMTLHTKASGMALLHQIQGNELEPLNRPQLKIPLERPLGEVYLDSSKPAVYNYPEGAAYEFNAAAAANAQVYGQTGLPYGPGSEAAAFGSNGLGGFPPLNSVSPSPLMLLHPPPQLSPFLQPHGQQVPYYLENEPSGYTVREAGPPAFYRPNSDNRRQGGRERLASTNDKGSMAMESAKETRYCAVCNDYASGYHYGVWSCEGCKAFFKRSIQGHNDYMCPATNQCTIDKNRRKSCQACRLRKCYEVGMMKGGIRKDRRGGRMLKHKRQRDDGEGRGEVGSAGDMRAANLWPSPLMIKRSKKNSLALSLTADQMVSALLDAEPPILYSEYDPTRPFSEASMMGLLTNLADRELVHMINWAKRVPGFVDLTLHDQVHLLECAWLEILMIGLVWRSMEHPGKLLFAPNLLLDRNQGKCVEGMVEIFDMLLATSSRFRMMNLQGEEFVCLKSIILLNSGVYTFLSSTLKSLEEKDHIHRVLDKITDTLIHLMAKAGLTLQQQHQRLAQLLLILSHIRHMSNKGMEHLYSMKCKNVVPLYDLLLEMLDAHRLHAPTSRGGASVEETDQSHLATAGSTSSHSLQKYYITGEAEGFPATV
# How it was run: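 Compound effects are measured against 17beta-estradiol stimulation in HEK293 cells with a UAS-controlled beta-lactamase reporter for ER-alpha. Exposure lasts 18 hr at 37C; LiveBLAzer B/G FRET substrate follows for 2 hr at room temperature.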
# [11] = biological target: Estrogen receptor (Homo sapiens) (UniProt P03372); test: qHTS assay to identify small molecule agonists of the estrogen receptor alpha (ER-alpha) signaling pathway (AID 743075; calls by dose curve; further: potency means the concentration at half of the fitted maximal effect)
# [12] = biological target: Estrogen receptor (Homo sapiens) (UniProt P03372); test: qHTS assay to identify small molecule agonists of the estrogen receptor alpha (ER-alpha) signaling pathway using the BG1 cell line (AID 743079); further: nearly all actives have a fitted effect of over 20% in size; further: potency means the concentration at half of the fitted maximal effect
# [13] = qHTS assay to identify small molecule antagonists of the estrogen receptor alpha (ER-alpha) signaling pathway using the BG1 cell line - cell viability counter screen (AID 743081);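 further: compound given together with 17beta-estradiol as the ER stimulus; series mostly up to about 70 µM; nearly all actives have a fitted effect of over 45% in size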
# Aromatase (Homo sapiens) = Aromatase (Homo sapiens) (UniProt P11511); test: qHTS assay to identify aromatase inhibitors (AID 743083); further: series mostly up to about 70 µM; nearly all actives have a fitted effect of over 55% in size
# Aromatase (Homo sapiens), sequence (P11511 whole entry, looked up): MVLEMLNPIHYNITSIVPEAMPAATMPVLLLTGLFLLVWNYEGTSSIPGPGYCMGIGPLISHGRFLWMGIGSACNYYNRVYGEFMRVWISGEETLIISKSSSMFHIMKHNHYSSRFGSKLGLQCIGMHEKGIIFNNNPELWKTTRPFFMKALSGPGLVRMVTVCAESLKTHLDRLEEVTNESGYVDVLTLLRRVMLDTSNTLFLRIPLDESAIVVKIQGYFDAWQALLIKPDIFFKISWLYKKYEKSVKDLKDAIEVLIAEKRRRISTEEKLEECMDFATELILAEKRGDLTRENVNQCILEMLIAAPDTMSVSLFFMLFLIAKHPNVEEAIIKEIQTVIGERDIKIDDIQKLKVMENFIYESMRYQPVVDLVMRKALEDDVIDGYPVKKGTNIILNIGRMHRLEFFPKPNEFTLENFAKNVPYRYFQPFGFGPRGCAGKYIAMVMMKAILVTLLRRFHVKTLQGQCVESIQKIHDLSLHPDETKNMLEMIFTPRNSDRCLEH
# [14] = qHTS assay to identify small molecule antagonists of the estrogen receptor alpha (ER-alpha) signaling pathway - cell viability counter screen (AID 743074; calls by dose curve;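 further: HEK293 cells carrying ER-alpha-UAS-bla reporter stimulated with 17beta-estradiol; nearly all actives have a fitted effect of over 45% in size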)
# [15] = qHTS assay to identify small molecule antagonists of the estrogen receptor alpha (ER-alpha) signaling pathway using the BG1 cell line (AID 743080; calls by dose curve;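 further: BG1 cells stimulated with 17beta-estradiol alongside compound; series mostly up to about 70 µM; nearly all actives have a fitted effect of over 25% in size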)
# How it was run: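 BG1Luc4E2, endogenous ER-alpha, 4xERE-luc; 5 d charcoal-stripped FBS, phenol red free; 24 h plating; cpd + 17beta-estradiol 21.5 h, 37 C/5% CO2; CellTiter-Fluor viability 30 min, then ONE-Glo luciferase 30 min RT.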
# [16] = biological target: Androgen receptor (Homo sapiens) (UniProt P10275); test: qHTS assay to identify small molecule antagonists of the androgen receptor (AR) signaling pathway (AID 743035; active means well fitted inhibition curve with a large enough effect in the signal ratio in the repeat runs, not every such curve was filed as active; the % refers to the signal ratio)
# Androgen receptor (Homo sapiens), sequence (P10275 whole entry, looked up): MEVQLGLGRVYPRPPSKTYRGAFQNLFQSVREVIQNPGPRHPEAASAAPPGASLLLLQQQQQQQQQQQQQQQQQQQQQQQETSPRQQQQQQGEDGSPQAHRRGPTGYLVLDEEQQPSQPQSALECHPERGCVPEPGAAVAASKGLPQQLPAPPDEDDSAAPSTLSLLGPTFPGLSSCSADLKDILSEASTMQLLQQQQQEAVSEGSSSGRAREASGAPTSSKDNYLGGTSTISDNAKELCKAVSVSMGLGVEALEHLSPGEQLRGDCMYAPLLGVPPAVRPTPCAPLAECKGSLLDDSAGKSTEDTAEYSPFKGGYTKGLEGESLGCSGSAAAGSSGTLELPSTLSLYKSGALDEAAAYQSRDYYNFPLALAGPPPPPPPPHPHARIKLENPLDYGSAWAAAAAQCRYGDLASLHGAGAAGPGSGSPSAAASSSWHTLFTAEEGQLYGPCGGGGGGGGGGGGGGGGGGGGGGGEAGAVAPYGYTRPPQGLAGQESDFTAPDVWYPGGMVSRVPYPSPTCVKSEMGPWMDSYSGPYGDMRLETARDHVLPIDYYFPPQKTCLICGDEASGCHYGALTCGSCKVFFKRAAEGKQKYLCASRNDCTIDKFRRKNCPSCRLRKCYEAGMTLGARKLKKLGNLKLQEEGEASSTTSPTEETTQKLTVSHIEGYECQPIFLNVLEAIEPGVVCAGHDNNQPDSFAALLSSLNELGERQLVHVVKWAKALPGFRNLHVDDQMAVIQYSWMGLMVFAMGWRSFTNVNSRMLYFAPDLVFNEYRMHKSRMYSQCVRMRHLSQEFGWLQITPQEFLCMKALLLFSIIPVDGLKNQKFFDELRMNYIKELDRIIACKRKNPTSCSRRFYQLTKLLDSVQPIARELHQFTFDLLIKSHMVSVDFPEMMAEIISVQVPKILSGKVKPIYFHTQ
# How it was run: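 Using qHTS, AR-UAS-bla GripTite HEK293 cells received compound, then R1881, and were cultured 16 h at 37C/5% CO2 before a 2 h room-temperature LiveBLAzer B/G FRET substrate step and fluorescence measurement.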
# [17] = biological target: Androgen receptor (Homo sapiens) (UniProt P10275); test: qHTS assay to identify small molecule agonists of the androgen receptor (AR) signaling pathway using the MDA cell line (AID 743040; further: nearly all actives have a fitted effect of over 20% in size)
# How it was run: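 After a 5 h incubation at 37C and 0% CO2, MDA-kb2 reporter cells were dosed with compounds in DMSO and kept 16 h under the same conditions. Luciferase activity was then read as luminescence with ONE-Glo.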
# [18] = biological target: Androgen receptor (Homo sapiens) (UniProt P10275); test: qHTS assay to identify small molecule antagonists of the androgen receptor (AR) signaling pathway using the MDA cell line (AID 743042; further: nearly all actives have a fitted effect of over 55% in size)
# How it was run: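 Antagonist mode: compounds plus R1881 agonist added to MDA-kb2 AR-luc cells, incubated 16 h at 37C. Luciferase reporter luminescence quantified, with multiplexed CellTiter-Fluor readout for cell viability.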
# [19] = biological target: Androgen receptor (Homo sapiens) (UniProt P10275); test: qHTS assay to identify small molecule agonists of the androgen receptor (AR) signaling pathway (AID 743036; active means well fitted activation curve with a large enough effect in the signal ratio in the repeat runs, with a control signal flat, not every such curve was filed as active; the % refers to the signal ratio)
# How it was run: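 Cell-based FRET reporter assay: HEK293 line with a UAS-beta-lactamase construct, compounds added in DMSO, 16 h exposure at 37C, then 2 h substrate step at room temperature and fluorescence intensity read.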
Structure (SMILES),outcome [1],Potency [2],Potency [3],Potency [4],outcome [5],Potency [6],Potency [7],Potency [8],outcome [9],Potency [10],Potency [11],Potency [12],outcome [13],outcome (Aromatase (Homo sapiens)),Potency [14],Potency [15],Potency [16],Potency [17],outcome [18],outcome [19]
Nc1ccn([C@@H]2O[C@H](CO)[C@@H](O)C2(F)F)c(=O)n1,inactive,0.015 µM (active),0.0188 µM (active),0.0188 µM (active),inactive,inactive,0.168 µM (active),0.0422 µM (active),inactive,4.77 µM [inhibitor] (active),inactive,inactive,inactive,inactive,–,–,–,–,–,–
CC1=NN(c2cc(S(=O)(=O)O)ccc2Cl)C(=O)C1N=Nc1ccccc1 (stereo not given),inactive,inactive,inactive,inactive,inactive,61.1 µM (active),–,inactive,inactive,inactive,inactive,inactive,–,inactive,inactive,–,–,–,–,–
Cc1cccc(C)c1NC(=O)CC12CCCN1CCC2,inactive,inactive,inactive,inactive,–,inactive,inactive,inactive,inactive,inactive,inactive,inactive,inactive,inactive,inactive,inactive,–,–,–,–
CCOc1ccccc1OCC,inactive,inactive,inactive,–,inactive,inactive,inactive,inactive,inactive,–,–,–,inactive,inactive,inactive,–,–,–,–,–
CCCCCC(C)N (stereo not given),inactive,inactive,inactive,–,inactive,inactive,inactive,inactive,inactive,–,–,–,inactive,inactive,inactive,–,inactive,inactive,inactive,–
O=C(c1ccccc1)C1(O)CCCCC1,inactive,inactive,inactive,–,inactive,inactive,inactive,inactive,inactive,–,–,–,inactive,inactive,inactive,–,–,–,–,–
CC(C)COC(=O)c1ccc(N)cc1,inactive,inactive,inactive,inactive,inactive,inactive,–,–,–,inactive,26.8 µM [activator] (active),26.6 µM (active),inactive,inactive,inactive,–,–,–,–,–
COc1cccc(OC)c1C(=O)N[C@@H]1C(=O)N2[C@@H]1SC(C)(C)[C@@H]2C(=O)O,inactive,inactive,inactive,inactive,–,inactive,–,–,–,–,–,–,inactive,inactive,inactive,–,–,–,–,–
O=C(O)CC(C(=O)O)S(=O)(=O)O (stereo not given),inactive,68.6 µM (active),61.1 µM (active),–,inactive,inactive,inactive,inactive,inactive,inactive,inactive,inactive,inactive,inactive,inactive,inactive,–,–,–,–
CC(=O)NC(=O)c1ccccc1O,inactive,inactive,inactive,–,inactive,inactive,inactive,inactive,inactive,inactive,inactive,inactive,inactive,inactive,inactive,inactive,–,–,–,–
CC(C)[C@H]1CC[C@@H](C)CC1=O,inactive,inactive,inactive,inactive,inactive,inactive,inactive,–,–,–,–,–,inactive,inactive,inactive,–,–,–,–,–
Cc1ccc(C(=O)Nc2ccc(S(=O)(=O)O)c3cc(S(=O)(=O)O)cc(S(=O)(=O)O)c23)cc1NC(=O)c1cccc(NC(=O)Nc2cccc(C(=O)Nc3cc(C(=O)Nc4ccc(S(=O)(=O)O)c5cc(S(=O)(=O)O)cc(S(=O)(=O)O)c45)ccc3C)c2)c1,inactive,inactive,inactive,–,inactive,inactive,inactive,inactive,inactive,inactive,inactive,inactive,inactive,inactive,–,inactive,–,–,–,–
C=C(C)C(=O)OCC1CCCO1 (stereo not given),inactive,inactive,inactive,–,inactive,inactive,inactive,inactive,inactive,–,–,–,inactive,–,inactive,–,–,–,–,–
C[N+]1(C)[C@@H]2CC(OC(=O)[C@H](CO)c3ccccc3)C[C@H]1[C@@H]1O[C@@H]12 (stereo not given in full),inactive,inactive,inactive,inactive,inactive,inactive,–,–,inactive,inactive,inactive,inactive,inactive,inactive,inactive,inactive,–,–,–,–
COCCOC[C@H](CC1(C(=O)NC2CCC(C(=O)O)CC2)CCCC1)C(=O)Oc1ccc2c(c1)CCC2 (stereo not given in full),inactive,inactive,inactive,–,inactive,inactive,–,inactive,inactive,inactive,inactive,inactive,inactive,inactive,inactive,inactive,inactive,inactive,inactive,inactive
C=COC(=O)C(C)(CC)CCC(C)C (stereo not given),inactive,inactive,inactive,–,inactive,inactive,inactive,inactive,inactive,inactive,inactive,inactive,inactive,inactive,–,inactive,–,–,–,–
CCCCCCCCCCCCCCCCCCO,inactive,inactive,inactive,–,inactive,inactive,inactive,inactive,inactive,inactive,inactive,inactive,inactive,inactive,inactive,–,–,–,–,–
CC(C)(C)C(=O)c1ccccc1,inactive,inactive,inactive,inactive,inactive,inactive,–,inactive,inactive,inactive,–,61.1 µM (active),inactive,inactive,inactive,inactive,–,–,–,–
O=C(O)CNC(=O)c1ccccc1,inactive,inactive,inactive,–,inactive,inactive,inactive,inactive,inactive,–,–,–,inactive,inactive,inactive,–,–,–,–,–
O=S(=O)(O)c1cccc2c(S(=O)(=O)O)cccc12,inactive,inactive,inactive,inactive,inactive,inactive,inactive,–,inactive,–,–,–,–,inactive,inactive,–,–,–,–,–
C=CN1CCCCCC1=O,inactive,inactive,inactive,inactive,inactive,–,inactive,–,–,–,–,–,inactive,–,inactive,–,–,–,–,–
CCCCCCCCCC[N+](C)(C)[O-],inactive,24.3 µM (active),13.7 µM (active),–,inactive,inactive,inactive,–,–,inactive,inactive,inactive,inactive,inactive,inactive,inactive,inactive,inactive,inactive,–
Clc1cc(Cl)cc(Cl)c1,inactive,inactive,inactive,inactive,inactive,inactive,inactive,–,–,inactive,inactive,inactive,inactive,inactive,inactive,inactive,–,–,–,–
CC(C)CCCO,inactive,inactive,inactive,–,inactive,inactive,inactive,inactive,inactive,inactive,inactive,inactive,inactive,inactive,inactive,inactive,–,–,–,–
